From PubChem BioAssay (Tox21)
Results filed as inconclusive are left out. Unmarked numbers belong to inactive results. Calls of active or inactive are those of the source. Calls follow the shape of the dose curve; as a rule, active = well fitted cell-killing curve with a large enough effect in the repeat runs; inconclusive = weak or mixed curves, or effect the other way; inactive = flat fitted curve, though single readings scatter.

assay: qHTS assay to identify small molecule agonists of the sonic hedgehog signaling (Shh) pathway - cell viability counter screen (AID 1259366); conditions: NIH/3T3 Gli1-Luc viability, CellTiter-Fluor, 24 h; series mostly up to 92.4 µM; viability change, negative = cytotoxic: at the top concentration; also: nearly all actives have a fitted effect of over 50% in size
Text: National Center for Advancing Translational Sciences [NCATS]
NIH Chemical Genomics Center [NCGC]
U.S. Environmental Protection Agency [EPA]
National Institutes of Environmental Health Sciences [NIEHS]
National Toxicology Program [NTP]
U.S. Food and Drug Administration [FDA]
The sonic hedgehog (Shh) pathway is essential for normal embryonic development. Dysregulation of the Shh pathway can cause severe developmental defects in organs. Therefore chemicals that interfere with the pathway are potential developmental toxicants. A cell line designated 3T3Gli1-Luc (DMB/OARSA/CFSAN/FDA, Laurel, MD), a NIH/3T3 derived clone containing stably integrated Gli1-Luc reporter is used to detect chemical interference of the Shh pathway, by changes in the expression of the firefly Luc gene under the control of the Gli1 transcriptional response element. This cell line was used to screen Tox21 libraries for identifying and prioritizing the potential developmental toxicants that interfere Shh pathway. The cytotoxicity of the compounds was tested in parallel by measuring the cell viability using CellTiter-Fluor assay system (Promega, Madison, WI) in the same wells.
Tox21 Assay Protocol Summary:
3T3 Gli1-Luc cells were dispensed at 2,000 per well in 5uL of culture medium into white solid bottom 1536-well plates (Greiner Bio-One, Monroe, NC) using a Multidrop Combi (Thermo Scientific, Waltham, MA) dispenser. The assay plates were incubated at 37 C and 5% CO2 for 4hr, and then 23nL of compounds dissolved in DMSO and positive control were transferred using a Pintool station (Wako, San Diego, CA). The assay plates were incubated at 37C and 5% CO2 for 24hr. For viability read, after 23hr of compound treatment, 1uL of CellTiter-Fluor reagent (Promega Corporation, Madison, WI) was added to each well of the assay plates using Flying Reagent Dispenser (FRD, Aurora Discovery, San Diego, CA) and incubated the assay plates at 37C for 1hr. The fluorescence signal was quantified using a ViewLux plate reader (Perkin Elmer, Shelton, CT).
% is scaled to controls: 0 for no effect and ±100 for the full control effect.

| SMILES | viability change, negative = cytotoxic | Potency |
| --- | --- | --- |
| CC(=O)CC(C)C | -0.245% |  |
| COC(=O)c1c(Cl)c(Cl)c(C(=O)OC)c(Cl)c1Cl | -8.2% |  |
| Cc1cc2c(cc1S(N)(=O)=O)S(=O)(=O)CCC2 | -2.76% [at 42.5 µM] |  |
| NS(=O)(=O)c1ccc(C(=O)O)cc1 | 3.77% [at 42.5 µM] |  |
| COC(=O)NN | -0.126% |  |
| O=C(c1ccccc1)C1CCCCC1 | 2.27% |  |
| C[C@](N)(Cc1ccc(O)cc1)C(=O)O | 4.48% [at 8.39 µM] |  |
| NCCCNCCSP(=O)(O)O | -2.35% [at 8.39 µM] |  |
| N#Cc1ccc(C2CCCc3cncn32)cc1 (stereo not given) | -0.566% [at 42.5 µM] |  |
| CC(C(=O)O)c1ccc(CC2CCCC2=O)cc1 (stereo not given) | -1.82% [at 42.5 µM] |  |
| NC(=O)c1cn(Cc2c(F)cccc2F)nn1 | 2.66% [at 42.5 µM] |  |
| CCOC(=O)c1c(C)n(C)c2ccc(O)cc12 | 6.74% [at 42.5 µM] |  |
| CC/C=C\CC/C=C/CO | -1.5% |  |
| COCCCOCCCOC | -0.339% |  |
| O=C1CCCCCCCCCCCN1 |  | inactive |
| CC1(C)C(O)C(C)(C)C1O (stereo not given) | -5.48% |  |
| N=C(N)c1ccccc1 | 3.04% |  |
| CCCCCCCCCCCC | 0.818% |  |
| CCOC(C)(C)C | 1.34% |  |
| O=C(O)Cc1ccc(CCNS(=O)(=O)c2ccc(Cl)cc2)cc1 | 0.633% [at 42.5 µM] |  |

| SMILES | viability change, negative = cytotoxic | Potency |
| --- | --- | --- |
| N=C(N)c1ccc2cc(OC(=O)c3ccc(N=C(N)N)cc3)ccc2c1 | 0.402% [at 42.5 µM] |  |
| CC(=O)OC/C=C(\C)CC/C=C(\C)CCC=C(C)C |  | inactive |
| NS(=O)(=O)c1cc2c(cc1Cl)NC(C1CC3C=CC1C3)NS2(=O)=O (stereo not given) | 1.3% [at 42.5 µM] |  |
| CCn1ccnc1CC1COc2ccccc2O1 (stereo not given) | 4.23% [at 42.5 µM] |  |
| O=C1CC2CC1C1CCCC21 (stereo not given) | 5.28% |  |
| CCO/C([O-])=N/c1c[n+](N2CCOCC2)no1 | 0.544% [at 42.5 µM] |  |
| C=COCC1CCC(CO)CC1 (stereo not given) | 3.96% |  |
| CC(C)(O)C(=O)c1ccccc1 | 3.18% |  |
| CN1CCN(c2cc3c(cc2F)c(=O)c(C(=O)O)cn3-c2ccc(F)cc2)CC1 | -3.94% [at 42.5 µM] |  |
| CC(=O)CC(C)(C)C1CCCCC1 | -1% |  |
| COc1nc(N)nc2c1ncn2[C@@H]1O[C@H](CO)[C@@H](O)[C@@H]1O | 2.36% [at 42.5 µM] |  |
| CN(C)CCCNCCCN(C)C | 2.08% |  |
| CCC(C)C1CCCCC1=O (stereo not given) | 0.581% |  |
| CCN1CCC[C@H]1CNC(=O)c1c(O)c(Cl)cc(Cl)c1OC | -2.09% [at 42.5 µM] |  |
| O=C(O)CCCc1ccccc1 | 4.74% [at 42.5 µM] |  |
| O=C1NC(=O)[C@@]2(CCOc3ccc(F)cc32)N1 | -1.36% [at 42.5 µM] |  |
| NC(=O)Nc1ccccc1 | -5.93% |  |
| OCCOc1ccc(OCCO)cc1 | 2.95% |  |
| O=[N+]([O-])c1ccc(F)cc1F | 0.337% |  |
| Cc1[nH]c(=O)c(C#N)cc1-c1ccc2nccn2c1 | 2.53% [at 42.5 µM] |  |
